# MITF act = MITF TRPM1 promoter activation in melanoma cells | SK-MEL-5 TRPM1-promoter luciferase, 24 h; % of positive control, neutral wells = 0 | activation, % at 12.5 µM | 300,000 tested, 0.75% active;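 active = mean activation of at least 80% with every replicate also reaching 80%; inconclusive = mean reaches 80% but some replicate falls short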;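 note: 0% = neutral control wells and 100% = parthenolide positive control wells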
# TROY NFkB inh = blocks TROY-dependent signaling in reporter cells; AID 1347056; 360,000 tested, 0.98% active; Q293 LMP1-TROYcd NF-kB luciferase reporter, 4 h; inhibition, % at 10 µM;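 active = compounds whose plate-normalised and pattern-corrected inhibition of the luciferase reporter signal at the single screening dose is 50% or more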
# LGR2 antag = blocks bursicon-induced cAMP signaling via Drosophila LGR2. 380,000 tested, 0.35% active. inhibition, % at 9.99 µM. AID 720647. HEK293 LGR2, CRE-luciferase, bursicon-stimulated, 4 h;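 active = drop in luminescence signal, shown as inhibition above about 50% in the replicate tests, limit read from the data, passing the limit was not always enough; inconclusive = probably only some replicates passing the limit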;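 note: agonist challenge used bursicon conditioned medium at about half maximal strength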
# TRPM1 prom inh = reduces MITF-dependent TRPM1 promoter luciferase signal; SK-MEL-5 TRPM1 promoter luciferase, 24 h; inhibition, % at 12.5 µM; 330,000 tested, 0.83% active; AID 488899;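 active = mean inhibition across replicates of 60% or more, whatever share of single replicates reaches that level; inconclusive = some that reach 60%, reason not given; inactive = mean inhibition across replicates below 60%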
# LMP1 NFkB inh = inhibitors of Epstein-Barr LMP1-induced NF-kappaB reporter | LMP1-induced NF-kappaB luciferase reporter cells, luminescence | inhibition, % at 12.5 µM | 350,000 tested, 0.69% active; in the data active = inhibition above about 41%; inconclusive = no clear call, values can overlap the other calls;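 note: 0% = neutral control wells and 100% = reference inhibitor control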
# TWEAK Fn14 block = TWEAK-Fn14 signaling inhibition; TWEAK-stimulated Fn14 reporter cells, luciferase luminescence, 8 h; 360,000 tested, 2% active; AID 1159606; inhibition, % at 10 µM; in the data active = inhibition above about 50%
# * hit, by the source's call; ? = inconclusive; . = no result given. Shown are actives, neighbours in structure and some others; about 3% of the full set was active somewhere.
SMILES,MITF act,TROY NFkB inh,LGR2 antag,TRPM1 prom inh,LMP1 NFkB inh,TWEAK Fn14 block
COc1ccc2c(C(=O)CCl)c[nH]c2c1,-74,4,-16,75*,-5,53*
COCCCN=C1NN=C(c2cc(C)n(-c3ccccc3)c2C)CS1,0,12,.,-1,-3,28
CCn1nnc2cc(C(=O)NCCc3ccccc3F)ccc21,7,31,54*,-9,?,82*
O=C(NC(=S)N1CCN(c2ccccn2)CC1)c1ccco1,-4,3,3,4,54*,-35
CC(NC(=O)C12CC3CC(C1)CC(n1cncn1)(C3)C2)C12CC3CC(CC(C3)C1)C2 (stereo not given),-2,-5,.,4,10,-12
COc1ccccc1-c1c(C)oc2c(CN3CCN(CCO)CC3)c(O)ccc2c1=O,-8,.,.,6,-1,86*
N[C@H]1CC[C@H](CCn2cc(-c3ccccn3)nn2)O[C@@H]1CO,.,.,2,.,.,.
COc1ccc(NC(=O)Nc2ccc3c(c2)C(=O)N([C@@H](C)CO)C[C@H](C)[C@@H](CN(C)C(=O)Nc2ccccc2)OCCCC[C@H](C)O3)cc1,.,.,11,.,.,.
Cc1ccccc1NC(=S)NN1CCN(C)CC1,0,.,.,3,-2,74*
COc1cc(-c2cnc3c(NC=O)cc(-c4cccc(NC(C)=O)c4)cn23)cc(OC)c1OC,.,25,-19,.,.,60*
CCOc1cccc(C(=O)Nc2cccc(-c3nnc(-c4ccc(C)cc4)o3)c2)c1,-81,5,.,82*,-54,-55
c1ccc2nc(-c3nccs3)ccc2c1,91*,-64,-42,-87,-18,-42
CO[C@H]1CN(C)C(=O)c2cc(NC(=O)c3cc(C)on3)ccc2OC[C@H](C)N(C(=O)C2CC2)C[C@H]1C,.,.,-1,.,.,.
C[C@@H]1CCCCO[C@H](CN(C)Cc2ccc(C(F)(F)F)cc2)[C@@H](C)CN([C@H](C)CO)C(=O)c2cc(NC(=O)CCCCCC(=O)Nc3ccccc3N)ccc2O1,.,.,-18,.,.,.
COC1(OC)C=CC(=O)C=C1NC(=O)c1ccccc1OC(C)=O,-29,5,25,31,-6,63*
Cn1nnnc1Sc1ncnc2scc(-c3ccc(C#N)cc3)c12,-91,46,88*,92*,57*,83*
O=C(NCCc1ccc(Cl)cc1)c1ccc(=O)[nH]c1,-9,-22,-12,8,-3,17
O=C(Nc1ccc(F)cc1)N1CC(=O)N2[C@H](C1)[C@@H](c1ccc(C#CC3CC3)cc1)[C@@H]2CO,.,.,11,.,.,.
COc1ccc(OCCC(=O)OCC(=O)Nc2cccc(Br)c2)cc1,3,50,-6,-4,3,101*
CC(=O)Nc1ccc(NC(=S)NC(=O)C2CC2)cc1,-7,-4,-26,8,-13,-4
CC(=O)c1cccc(Nc2nc(-c3ccccc3)cs2)c1,130*,-15,-46,-142,-40,2
CCC(=O)N1CCC2(CC1)CN(C(=O)NC1CCCC1)[C@@H](CO)c1c2c2ccc(OC)cc2n1C,.,.,2,.,.,.
Oc1cccc(C=Nc2cccc3ccccc23)c1O,.,61*,-3,15,-12,101*
Cc1c(/C=N\NC(=O)C2COc3ccccc3O2)c2ccccc2n1C (stereo not given),-47,23,1,49,0,16
O=C(NCC(=O)N1CCCCC1)c1sc2ccccc2c1Cl,114*,-65,-82,-109,-16,3
SMILES,MITF act,TROY NFkB inh,LGR2 antag,TRPM1 prom inh,LMP1 NFkB inh,TWEAK Fn14 block
CC(C)N(C(=O)[C@H]1C[C@H](CC(=O)NCC23CC4CC(CC(C4)C2)C3)C(=O)N2CCc3c([nH]c4ccc(Cl)cc34)[C@]12C)C(C)C,-17,40,13,19,-5,54*
Cc1ccc(S(=O)(=O)Nc2ccc3c(c2)C(=O)N([C@@H](C)CO)C[C@H](C)[C@@H](CN(C)C(=O)Nc2ccccc2)OCCCC[C@H](C)O3)cc1,.,.,-6,.,.,.
CC(=O)/C=C/n1c(=S)oc2ccccc21,.,.,2,.,.,.
C(=C\c1sc(Nc2ccccc2)n[n+]1-c1ccccc1)/c1ccccc1,-80,-51,-27,79*,-2,-3
C[C@H](CO)N1C[C@H](C)[C@@H](CN(C)C(=O)Nc2ccc3c(c2)OCO3)Oc2ccc(NS(=O)(=O)c3cccs3)cc2CC1=O,.,.,-23,.,.,.
C[C@H](CO)N1C[C@H](C)[C@H](CN(C)C(=O)Cc2ccccn2)Oc2ncc(C#CC3CCCCC3)cc2C1=O,.,.,-11,.,.,.
COCCN=c1scc(-c2cc(OC)c(OC)c(OC)c2)n1/N=C/c1c(C)[nH]c2ccccc12,-10,20,.,6,10,54*
O=[N+]([O-])c1ccccc1OCCOCCOc1cccc2cccnc12,-10,87*,1,9,-8,75*
O=C(CCNC(=O)c1ccccc1Cl)NCCc1ccc(C(F)(F)F)cc1,-8,14,4,10,1,72*
COc1ccc(-c2cn[nH]c2-c2ccc(OCc3ccc([N+](=O)[O-])cc3)cc2O)cc1OC,-5,50,-25,4,5,83*
CCOC(=O)c1ccc(-c2ccc(N3C(c4ccsc4)=Cc4ccc(F)cc4C3c3c[nH]c4ccc(C#N)cc34)cc2)cc1F (stereo not given),.,14,5,.,.,53*
C[C@]12CCC(O)CC1CCC1C2CC[C@]2(C)C(c3cc(C(F)(F)F)n[nH]3)CCC12 (stereo not given in full),-10,61*,7,9,13,-36
CCOC(=O)c1oc2ccccc2c1CSc1nnc(-c2ccco2)o1,-6,2,.,6,2,59*
CO[C@@H]1CN(C)C(=O)c2ccc(NC(=O)C3CC3)cc2OC[C@@H](C)N(CCc2ccccc2)C[C@H]1C,.,.,-11,.,.,.
COc1cccc2cc(-c3nnc(-c4ccccc4)o3)c(=O)oc12,-9,70*,11,4,50*,73*
CCN1CCN(Cc2ccc(NC(=O)c3ccc(C)c(NC(=O)c4csc(-c5ccncc5)n4)c3)cc2C(F)(F)F)CC1,-47,15,18,49,18,-59
O=C(Nc1ccc(S(=O)(=O)N2CCCCC2)cc1)C1CC(=O)N(Cc2ccccc2)C1 (stereo not given),-11,3,-23,12,6,10
COc1cccc(N=c2oc3ccccc3cc2-c2nc3ccccc3[nH]2)c1,-11,2,.,11,-40,75*
COC(=O)c1ccc(N2CCC(C)CC2)c(N)c1,59,-51,-11,-60,-15,-31
COc1ccc(-c2noc(COc3ccc4c(c3)OCO4)n2)cc1,10,-17,-12,-7,-7,-22
Cc1cccc(NC(=O)c2sc(C)nc2C)c1,34,-44,.,-30,-10,-22
Cc1ccc(C(=O)Nc2ncc(Cc3ccccc3)s2)o1,35,-5,.,-30,-9,66*
COC(=O)c1c(N)sc(C(=O)NCCc2ccccc2)c1C,-63,76*,98*,63*,67*,99*
C[C@@H]1CN([C@H](C)CO)C(=O)Cc2cc(NC(=O)CCC(F)(F)F)ccc2O[C@@H]1CN(C)Cc1ccc(C(=O)Nc2ccccc2N)cc1,.,.,-2,.,.,.
Cc1cc(C)n2nc(NCc3cccc(Br)c3)nc2n1,.,80*,.,-4,-1,-18
COc1cc(-c2cc(C(=O)Nc3ccc(O)cc3)c3ccccc3n2)cc(OC)c1OC,7,0,9,-1,0,-18
CC(C)C#Cc1ccc2c(c1)O[C@H](CN(C)Cc1ccncc1)[C@@H](C)CN([C@@H](C)CO)S2(=O)=O,.,.,4,.,.,.

# Bioassay records deposited in PubChem BioAssay by several laboratories.
